Bioassay records from PubChem.
This is a sample that favours compounds with a hit; in the whole collection about 13% have one here.
LASV entry inh – Lassa virus entry inhibition | Lassa virus pseudotype entry inhibition, cell reporter | Potency, µM (doses to about 37.9 µM), usual class: inhibitors | 1.2% of 300,000 active | AID 540256; calls by dose curve; tested in HEK293 cells; note: nearly all actives have a fitted effect of over 50% in size
Shiga toxin inh – Shiga toxin inhibition. Vero cells, Shiga toxin protein synthesis inhibition reporter. inhibition, % at 38.7 µM. AID 2315. 9.2% of 290,000 active; in the data active = inhibition mostly above about 28%, no sharp cut-off; inactive = mostly below about 43%
FMDV inh – blocks foot and mouth disease virus. FMDV antiviral cell-based qHTS. Potency, µM (series often up to 57.9 µM), actives largely listed as inhibitors. 1.2% of 410,000 active. AID 1159524; calls by dose curve; tested in HEK293T cells; note: read-out not given here; nearly all actives have a fitted effect of over 45% in size
CHX counter – counter-screen for Shiga toxin inhibitors: cycloheximide protein synthesis inhibition. cell reporter, cycloheximide protein synthesis inhibition counterscreen. AID 2314. max response, %. 12% of 300,000 active; in the data active = max response mostly above about 13%, no sharp cut-off; inactive = mostly below about 14%; note: read at 38.3 µM for the half of the compounds with a filed dose
Marburg entry inh – inhibitors of Marburg virus binding or cell entry. Potency, µM (highest dose often 37.8 µM), actives largely listed as inhibitors. 1.8% of 300,000 active. Marburg virus pseudotyped entry inhibition, cell reporter; calls by dose curve; tested in HEK293 cells
HCV inhibitor – inhibitors of hepatitis C virus infection; AID 651820; Potency, µM (top dose mostly 41.8 µM), actives largely listed as inhibitors; Huh7.5.1 HCVcc-Cre infection, luciferase reporter, 44 h; 3.4% of 340,000 active; active = well fitted inhibition curve with a large enough effect; inconclusive = small, poorly fitted or top-dose-only effect, or another doubt; inactive = no such curve, though single readings can be large or run the other way
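Reporter virus HCVcc-Cre (~0.5 moi) infects cells exposed to compound; seeding density 1,000 cells/well with 4 h settling beforehand. Luminescence, 15 sec read, taken 44 h post-infection following a 15 min RT substrate incubation.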
Of the large screens only hits and unclear results are named; the others gave an inactive call.

S=C(NCCc1c[nH]c2ccccc12)NC1CCCCC1	none
COC1C(C)OC(OC2CC(C)(O)Cc3cc4c(c(O)c32)C(=O)c2c(O)cc3c(c2C4=O)OC2OC3(C)C(O)C(N(C)C)C2O)C(OC)C1(C)OC (stereo not drawn)	LASV entry inh inconclusive, Marburg entry inh inconclusive, HCV inhibitor 4µM (no result: Shiga toxin inh, CHX counter)
Cc1nc2c3cnn(-c4ccccc4)c3ncn2n1	Shiga toxin inh 34, CHX counter 21
Cc1c(-c2ccc(F)cc2)[n+](=O)c2c(n1[O-])CCCCC2	none
COc1ccc(NC(=O)C(CCCCNC(=O)OC(C)(C)C)NC(=O)OCc2ccccc2)cc1 (stereo not drawn)	LASV entry inh 2.06µM
Cc1cc(O)c(C(=O)/C=C/c2cccc([N+](=O)[O-])c2)c(=O)o1	FMDV inh 17.8µM, Marburg entry inh inconclusive
CN1CCN(c2nc(N3CCN(c4ccccc4)CC3)ncc2F)CC1	Marburg entry inh inconclusive, HCV inhibitor 6.31µM (no result: FMDV inh)
CCCCCCCCCCCCCCCC[n+]1cccc2ccccc21	LASV entry inh 7.9µM, FMDV inh inconclusive, Marburg entry inh inconclusive, HCV inhibitor 4.5µM
O=C(C(=O)c1ccc(O)c(O)c1)c1ccc(O)c(O)c1	none (no result: Shiga toxin inh, CHX counter)
Cc1nc(SCC(=O)Nc2ccc(F)cc2)c(C#N)c(C)c1CC(=O)c1ccc(Br)cc1	LASV entry inh 11.2µM, Marburg entry inh inconclusive
N#CC(C(=O)O)=C1CCCC1	none
Cc1c(NC(=S)NC(=O)c2cc3ccccc3o2)cccc1C(=O)O	Shiga toxin inh 75.6, CHX counter 53.7 (no result: LASV entry inh, Marburg entry inh)
CC(CCc1ccccc1)NC(=O)COC(=O)c1cc(NS(=O)(=O)c2ccc(Cl)c([N+](=O)[O-])c2)ccc1O (stereo not drawn)	Marburg entry inh 2.5µM, HCV inhibitor inconclusive
COc1ccc(C=C2c3ccccc3C(=O)c3ccccc32)cc1O	none (no result: LASV entry inh, FMDV inh, Marburg entry inh, HCV inhibitor)
Cc1cccc(Nc2nc(N)c([N+](=O)[O-])c(N3CC(C)CC(C)C3)n2)c1 (stereo not drawn)	LASV entry inh inconclusive, FMDV inh 22µM, Marburg entry inh inconclusive, HCV inhibitor 6.3µM
COc1ccc(/C=N/NC(=S)Nc2cccc(C(=O)O)c2)cc1	LASV entry inh inconclusive, Shiga toxin inh 155.6, CHX counter 40.6, Marburg entry inh inconclusive
COc1cccc(NC(=S)N(Cc2ccccn2)Cc2ccccc2Cl)c1	LASV entry inh inconclusive, Marburg entry inh inconclusive, HCV inhibitor inconclusive
N/C(=N\OC(=O)c1cccnc1)c1ccc(Cl)cc1Cl	Shiga toxin inh 44.2, CHX counter 22.1, Marburg entry inh inconclusive
Cc1cc2[nH]c(=O)c(=O)[nH]c2cc1S(=O)(=O)NCC(C)c1ccccc1 (stereo not drawn)	none (no result: LASV entry inh, Shiga toxin inh, CHX counter, Marburg entry inh, HCV inhibitor)
CCOC(=O)c1cccc(NC(=O)c2ccc(NC(=O)c3ccco3)cc2)c1	FMDV inh inconclusive, HCV inhibitor inconclusive (no result: LASV entry inh, Marburg entry inh)
COc1ccccc1/C=C1/SC(=S)N(C(C)C(=O)NC2C=CS(=O)(=O)C2)C1=O (stereo not drawn)	FMDV inh inconclusive, CHX counter 19 (no result: LASV entry inh, Marburg entry inh)
COc1ccc(/C=C/C(=O)Nc2ccc(N3CCOCC3)cc2)cc1	none
Fc1ccc(CSc2ncnc3nc[nH]c23)cc1	none (no result: LASV entry inh, Marburg entry inh)
COc1ccc(Nc2nc(=O)c3cc([N+](=O)[O-])ccc3s2)cc1	none (no result: LASV entry inh, Marburg entry inh)
C(#CCN1CCCCC1)COCc1ccccc1	CHX counter 17.1
Cc1ccc(S(=O)(=O)N2CCN(C(=O)CSc3ccccn3)CC2)c(C)c1	none (no result: Shiga toxin inh, CHX counter)
CCCNC(=O)OCc1cccnc1Sc1ccc(C)cc1	LASV entry inh 10µM, Shiga toxin inh 98, CHX counter 31, Marburg entry inh inconclusive
CCOc1ccc(NC(=O)CN(C)C(=O)c2ccc(N3CCCCCC3)c([N+](=O)[O-])c2)cc1OCC	HCV inhibitor inconclusive (no result: Shiga toxin inh, CHX counter)
O=C(CN1CCC(Cc2ccccc2)CC1)NC(=O)NC1CCCCC1	none
Cc1ccc(C(=O)Oc2ccc3c(c2)ncn3C)cc1	Shiga toxin inh 98.5, CHX counter 49.4 (no result: FMDV inh)
S=C(N/N=C/c1ccccc1Cl)Nc1ccccc1	LASV entry inh inconclusive, Shiga toxin inh 122.3, CHX counter 54.4
CCOc1cc2nc(-c3ccc(OC)c(OC)c3)nc(N3CCOCC3)c2cc1OC	LASV entry inh inconclusive, FMDV inh inconclusive, Marburg entry inh 2.5µM, HCV inhibitor inconclusive
Cc1c(OCc2ccccc2)cccc1OCc1ccccc1	CHX counter 21.1
Cc1ccc(C(=O)Nc2cccc([N+](=O)[O-])c2)cc1S(=O)(=O)Nc1ccc(NC(=O)c2ccccc2)cc1	LASV entry inh inconclusive, Marburg entry inh inconclusive, HCV inhibitor 10µM
O=C(CNC(=S)N(Cc1ccccc1)Cc1ccccc1F)NCc1ccccc1	LASV entry inh inconclusive, Marburg entry inh inconclusive
CN(C)c1nc(N)nc(-c2nc3ccccc3s2)n1	Shiga toxin inh 101, CHX counter 39, Marburg entry inh inconclusive (no result: FMDV inh)
Cc1ccccc1NC(=O)CN1C(=S)NC(C)(C)CC1C (stereo not drawn)	Marburg entry inh inconclusive
CCOC(=O)c1oc2cccc(O)c2c1C	Shiga toxin inh 63, CHX counter 32, Marburg entry inh inconclusive
O=C(NCC1CCCO1)Nc1ccc(Cl)cc1 (stereo not drawn)	Shiga toxin inh 73.9, CHX counter 43.8
COc1ccc(NC(=O)CSc2nncn2C)cc1	CHX counter 25, Marburg entry inh inconclusive
